Experimental data from PubChem BioAssay (NCATS).
Results filed as inconclusive are left out. The source made the active and inactive calls. Unless noted, the call rests on the fitted dose curve; in most records, active means well fitted curve in the direction sought with a large enough effect; inconclusive means small, poorly fitted or top-dose-only effect, or another doubt; inactive means no such curve, though single readings can be large; an effect the other way counts as inactive or inconclusive.

Tests used:
[1] = target: Transient receptor potential cation channel subfamily V member 1 (Homo sapiens) (UniProt Q8NER1); assay: HTS Assay for Compounds that Act as Enhancers of the Vanilloid Receptor 1 (AID 488979); further: 0% is about no effect
Outline: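 TRPV1-expressing cells loaded with Fluo-8 calcium dye; compounds added and calcium influx read kinetically for 3 min (agonist phase), then capsaicin at EC20 added and read 2 min more for enhancement. Fluorescence ex 480/em 520 nm.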

[2] = target: Thyrotropin receptor (Homo sapiens) (UniProt P16473); assay: qHTS Assay for Antagonists of the Thyroid Stimulating Hormone Receptor (AID 488980); further: series mostly up to about 58 µM; 0% is about no effect
Outline: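 Cells expressing human TSHR (HEK293) are dispensed in HBSS/HEPES containing 70 uM RO 20-1724, compound is added, then TSH at EC80 (4 nM final). Antibody in lysis buffer follows, 30 minutes at room temperature before HTRF detection.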

[3] = target: D(1A) dopamine receptor (Homo sapiens) (UniProt P21728); assay: HTS Assay for Allosteric Agonists of the Human D1 Dopamine Receptor: Primary Screen for Agonists (AID 488981); further: 0% is about no effect
D(1A) dopamine receptor (Homo sapiens), sequence (P21728 whole entry, looked up): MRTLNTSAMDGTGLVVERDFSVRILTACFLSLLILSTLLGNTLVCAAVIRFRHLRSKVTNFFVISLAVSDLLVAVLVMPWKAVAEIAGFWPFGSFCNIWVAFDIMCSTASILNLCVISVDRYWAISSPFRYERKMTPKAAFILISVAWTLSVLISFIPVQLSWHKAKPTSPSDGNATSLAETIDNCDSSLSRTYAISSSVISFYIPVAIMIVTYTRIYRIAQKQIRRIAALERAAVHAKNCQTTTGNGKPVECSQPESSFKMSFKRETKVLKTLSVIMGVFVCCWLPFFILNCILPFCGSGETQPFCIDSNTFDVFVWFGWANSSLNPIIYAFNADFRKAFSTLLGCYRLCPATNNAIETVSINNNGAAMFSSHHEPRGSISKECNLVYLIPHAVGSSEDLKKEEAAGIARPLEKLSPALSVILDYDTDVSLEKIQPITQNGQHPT
Outline: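 Tetracycline-induced HEK293 T-REx cells force-coupled to calcium signalling were incubated overnight at 30 C and dye-loaded at room temperature. Calcium flux over 180 s after compound addition flagged agonists; a further 180 s read after EC20 dopamine flagged potentiators.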

[4] = target: D(1A) dopamine receptor (Homo sapiens) (UniProt P21728); assay: HTS Assay for Allosteric Agonists of the Human D1 Dopamine Receptor: Primary Screen for Antagonists (AID 488983);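 further: calcium flux response to an EC80 dopamine challenge measured with no-wash dye; on the % scale 0 is the no-effect control and ±100 the full control effect; nearly all actives have a fitted effect of over 65% in size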
Outline: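 Kinetic fluorescence at 1 cycle/sec tracked intracellular calcium in force-coupled, tetracycline-inducible HEK293 T-REx D1 cells. Loss of response to an EC80 dopamine dose, given 180 s after compound, marked antagonists.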

[5] = Validation screen for small molecules that induce genotoxicity in human embryonic kidney (HEK293T) cells expressing luciferase-tagged ELG1 (AID 493106); further: potency means the concentration at half of the fitted maximal effect
Outline: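 Cells were dispensed at 2,000 per well, then 23 nL compound or DMSO was pinned in. After 16 hr at 37 °C and 5% CO2, ONE-Glo reagent was added. Luciferase activity was measured following 30 min at room temperature.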

[6] = target: ATPase family AAA domain-containing protein 5 (Homo sapiens) (UniProt Q96QE3); assay: Validation screen for small molecules that inhibit ELG1-dependent DNA repair in human embryonic kidney (HEK293T) cells expressing luciferase-tagged ELG1 (AID 493107);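 further: cells co-treated with the DNA-damaging agent 5-fluorouridine alongside compound; series mostly up to about 46 µM; on the % scale 0 is the no-effect control and ±100 the full control effect; inhibitors lower the ELG1-luciferase luminescence signal; nearly all actives have a fitted effect of over 70% in size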
ATPase family AAA domain-containing protein 5 (Homo sapiens), sequence (Q96QE3 whole entry, looked up, the tested form may be a part): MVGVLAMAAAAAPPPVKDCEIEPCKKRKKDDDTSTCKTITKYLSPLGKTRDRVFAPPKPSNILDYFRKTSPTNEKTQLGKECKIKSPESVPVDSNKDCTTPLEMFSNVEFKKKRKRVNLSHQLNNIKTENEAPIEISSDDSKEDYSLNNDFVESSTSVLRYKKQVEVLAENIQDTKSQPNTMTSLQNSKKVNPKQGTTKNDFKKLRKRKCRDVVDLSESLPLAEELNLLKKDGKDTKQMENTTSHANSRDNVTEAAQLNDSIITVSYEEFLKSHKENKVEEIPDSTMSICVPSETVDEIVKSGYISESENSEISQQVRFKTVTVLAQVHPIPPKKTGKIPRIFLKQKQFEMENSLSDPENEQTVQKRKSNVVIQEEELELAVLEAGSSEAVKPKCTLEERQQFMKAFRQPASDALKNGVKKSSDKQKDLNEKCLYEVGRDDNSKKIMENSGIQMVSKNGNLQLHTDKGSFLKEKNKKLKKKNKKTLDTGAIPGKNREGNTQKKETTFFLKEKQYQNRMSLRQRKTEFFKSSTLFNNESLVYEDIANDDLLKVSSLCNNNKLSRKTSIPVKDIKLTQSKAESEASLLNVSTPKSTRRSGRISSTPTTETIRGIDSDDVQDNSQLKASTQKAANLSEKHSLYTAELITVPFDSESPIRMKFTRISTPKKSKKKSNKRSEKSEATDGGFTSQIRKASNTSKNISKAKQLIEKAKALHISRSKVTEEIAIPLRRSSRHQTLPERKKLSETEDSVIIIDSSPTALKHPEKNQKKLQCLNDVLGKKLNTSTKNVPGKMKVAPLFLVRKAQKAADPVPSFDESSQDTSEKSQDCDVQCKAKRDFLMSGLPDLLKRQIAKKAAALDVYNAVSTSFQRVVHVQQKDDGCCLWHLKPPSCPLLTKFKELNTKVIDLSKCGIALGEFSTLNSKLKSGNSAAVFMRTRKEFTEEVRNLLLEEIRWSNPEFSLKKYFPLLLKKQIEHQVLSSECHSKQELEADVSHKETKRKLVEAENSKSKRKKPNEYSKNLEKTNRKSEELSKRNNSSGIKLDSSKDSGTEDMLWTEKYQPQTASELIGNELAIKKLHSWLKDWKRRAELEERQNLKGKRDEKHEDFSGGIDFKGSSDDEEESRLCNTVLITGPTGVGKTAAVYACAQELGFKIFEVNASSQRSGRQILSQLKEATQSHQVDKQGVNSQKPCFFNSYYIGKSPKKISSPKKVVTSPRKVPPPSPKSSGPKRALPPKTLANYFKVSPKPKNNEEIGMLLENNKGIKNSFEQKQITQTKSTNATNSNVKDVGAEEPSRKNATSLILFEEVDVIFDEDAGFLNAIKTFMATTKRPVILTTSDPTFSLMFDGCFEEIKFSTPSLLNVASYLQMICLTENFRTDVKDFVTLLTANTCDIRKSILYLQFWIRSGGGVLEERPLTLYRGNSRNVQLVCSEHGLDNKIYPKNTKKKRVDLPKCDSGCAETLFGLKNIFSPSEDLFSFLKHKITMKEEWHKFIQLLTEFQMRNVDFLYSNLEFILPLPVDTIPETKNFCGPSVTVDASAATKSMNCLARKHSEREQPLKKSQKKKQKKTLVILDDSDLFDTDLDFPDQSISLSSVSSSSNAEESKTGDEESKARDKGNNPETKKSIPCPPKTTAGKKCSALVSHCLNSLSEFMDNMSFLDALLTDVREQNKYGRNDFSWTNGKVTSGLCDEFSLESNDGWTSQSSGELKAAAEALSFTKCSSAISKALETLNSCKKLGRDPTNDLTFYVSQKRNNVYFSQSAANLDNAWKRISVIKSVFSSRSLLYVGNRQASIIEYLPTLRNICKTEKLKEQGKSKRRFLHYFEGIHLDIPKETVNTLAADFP
Outline: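 Cells are dispensed in 1536-well format, then 5-fluorouridine and compound are pinned in. After a 16 hr incubation at 37 °C and 5% CO2, ONE-Glo is added and luciferase measured on a CCD imager.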

[7] = target: Thyrotropin-releasing hormone receptor (Homo sapiens) (UniProt P34981); assay: qHTS for Small Molecule Agonists and Allosteric Enhancers of Human TRH Receptor: Validation Screen for Agonists (AID 493127;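 active means calcium activation more than 3 SD above the typical response in the agonist read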;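 further: intracellular calcium rise by fluo-8 fluorescence before TRH EC20 addition; 0% is about no effect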); settings: TRH receptor agonist cell assay; at 2 µM; stronger effect = higher value
Outline: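 Compounds are added by online pintool to dye-loaded TRHR cells while fluorescence is recorded every second. A rise in calcium signal during the agonist read marks activation; a later 10 nM TRH addition (EC20) serves the separate enhancer mode.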

[8] = Nrf2 qHTS screen for inhibitors: Validation (AID 493153; active means well fitted inhibition curve with a large enough effect in the main read-out, with a control signal flat, not every such curve was filed as active); settings: viability change: measured here: cytotoxicity max response
Outline: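 A549 ARE_Fluc, 5% FBS OPTI-MEM; cpd titration, 18-24 h, 37°C/5% CO2. Read 1: CellTiter-Fluor (Ex 405/Em 525), cytotox. Read 2: luciferase lum, Nrf2 activity.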

[9] = qHTS for Inhibitors of Cell Surface uPA Generation: Validation Assay (AID 493164);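 further: RAW 264.7 macrophage cells exposed to compound for 18 h; 0% is about no effect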
Outline: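 ATP-Lite luminescence read-out: ATP remains high when uPA activity-dependent LF translocation into the cytoplasm is blocked. RAW 264.7 cells, 18 h compound exposure at 37 C; 7-point titration, 2.45 nM to 38.3 uM final.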

[10] = target: Peptidyl-prolyl cis-trans isomerase NIMA-interacting 1 (Homo sapiens) (UniProt Q13526); assay: qHTS Validation Assay to Find Inhibitors of Pin1 (AID 504536; active means well fitted inhibition curve with a large enough effect in the polarisation, with a control signal flat, not every such curve was filed as active; the % refers to the polarisation;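 further: 0% = full Pin1 enzyme wells and -100% = no-enzyme wells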)
Peptidyl-prolyl cis-trans isomerase NIMA-interacting 1 (Homo sapiens), sequence (Q13526 whole entry, looked up): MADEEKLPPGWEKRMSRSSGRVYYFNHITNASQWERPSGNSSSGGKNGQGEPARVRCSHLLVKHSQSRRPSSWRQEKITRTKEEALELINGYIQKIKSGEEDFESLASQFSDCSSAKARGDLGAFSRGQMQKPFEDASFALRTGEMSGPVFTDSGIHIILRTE
Outline: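 Fluorescence polarization competition: compounds (titration) displace HiFluor-488-labeled Pin1-1b peptide from Pin1 (0.3 uM final) in pH 7.5 HEPES buffer with DTT, 10 min at room temperature; %Activity normalized to no-enzyme wells, curves fitted.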

[11] = target: Phosphoglycerate kinase, glycosomal (Trypanosoma brucei brucei) (UniProt P07378); assay: qHTS Validation Assay to Find Inhibitors of Phosphoglycerate Kinase (AID 504547);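 further: control wells lack PGK and mark full inhibition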
Outline: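 In TEA buffer (100mM, pH 7.6) containing 5mM MgCl2 and 0.01% Tween-20, the GAPDH-coupled PGK reaction proceeded for 60 minutes at room temperature before a single luminescence reading using Kinase-Glo Plus.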

[12] = target: phosphoglycerate mutase (Leishmania major) (UniProt Q4Q090); assay: qHTS Validation Assay to Find Inhibitors of Phosphoglycerate Mutase (AID 504548);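 further: end-point luminescence from Kinase-GloPlus after the PGAM reaction; series mostly up to about 58 µM; on the % scale 0 is the no-effect control and ±100 the full control effect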
phosphoglycerate mutase (Leishmania major), sequence (Q4Q090 1-553): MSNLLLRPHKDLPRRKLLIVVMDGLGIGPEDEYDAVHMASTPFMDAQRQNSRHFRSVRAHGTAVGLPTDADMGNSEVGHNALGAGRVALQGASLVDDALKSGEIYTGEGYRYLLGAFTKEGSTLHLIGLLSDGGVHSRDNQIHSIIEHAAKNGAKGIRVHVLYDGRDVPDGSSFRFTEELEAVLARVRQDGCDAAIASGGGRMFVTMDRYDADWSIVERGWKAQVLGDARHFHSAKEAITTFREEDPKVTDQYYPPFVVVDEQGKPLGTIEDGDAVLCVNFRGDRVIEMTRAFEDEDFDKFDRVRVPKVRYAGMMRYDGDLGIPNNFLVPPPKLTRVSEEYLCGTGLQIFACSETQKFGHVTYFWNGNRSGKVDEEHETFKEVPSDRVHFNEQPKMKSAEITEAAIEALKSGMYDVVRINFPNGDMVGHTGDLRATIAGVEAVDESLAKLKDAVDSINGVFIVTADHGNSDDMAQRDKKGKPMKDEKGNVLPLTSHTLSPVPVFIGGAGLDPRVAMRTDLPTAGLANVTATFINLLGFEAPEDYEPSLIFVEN
Outline: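 Inhibition of L. major PGAM was assessed by Kinase-GloPlus luminescence following a 45-minute room-temperature reaction with enzyme at 1.25nM final.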

[13] = target: Ubiquitin carboxyl-terminal hydrolase 1 (Homo sapiens) (UniProt O94782); assay: Inhibitors of USP1/UAF1: Pilot qHTS (AID 504865);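 further: rhodamine fluorescence freed from ubiquitin-rhodamine substrate followed over time; top concentration of the series differs between compounds; on the % scale 0 is the no-effect control and ±100 the full control effect; nearly all actives have a fitted effect of over 35% in size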
Ubiquitin carboxyl-terminal hydrolase 1 (Homo sapiens), sequence (O94782 whole entry, looked up): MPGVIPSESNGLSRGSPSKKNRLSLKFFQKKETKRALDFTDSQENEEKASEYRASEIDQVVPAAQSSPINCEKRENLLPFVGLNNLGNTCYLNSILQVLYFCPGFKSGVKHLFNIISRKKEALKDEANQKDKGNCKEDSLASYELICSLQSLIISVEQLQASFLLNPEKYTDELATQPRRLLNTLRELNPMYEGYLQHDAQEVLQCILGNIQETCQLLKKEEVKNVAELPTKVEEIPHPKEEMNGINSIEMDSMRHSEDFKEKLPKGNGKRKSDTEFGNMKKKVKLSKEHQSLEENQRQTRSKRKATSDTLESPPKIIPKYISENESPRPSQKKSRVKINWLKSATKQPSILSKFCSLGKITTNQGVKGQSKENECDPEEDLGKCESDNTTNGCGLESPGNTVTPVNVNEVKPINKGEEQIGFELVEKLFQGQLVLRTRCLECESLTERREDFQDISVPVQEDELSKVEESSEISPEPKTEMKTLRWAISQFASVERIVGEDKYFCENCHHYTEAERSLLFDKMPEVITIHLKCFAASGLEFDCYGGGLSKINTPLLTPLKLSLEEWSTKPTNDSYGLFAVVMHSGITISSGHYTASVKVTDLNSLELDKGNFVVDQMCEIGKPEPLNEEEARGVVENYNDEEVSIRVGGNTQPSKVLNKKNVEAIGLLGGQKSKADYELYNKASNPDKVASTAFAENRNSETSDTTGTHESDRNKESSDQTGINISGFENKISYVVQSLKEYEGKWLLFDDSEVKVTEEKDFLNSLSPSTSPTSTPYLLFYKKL
Outline: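 Kinetic fluorescence assay: 1nM USP1/UAF1, 15 min compound preincubation, then 150nM Ub-Rho; 480/540 nm.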

[14] = target: Voltage-gated inwardly rectifying potassium channel KCNH2 (Homo sapiens) (UniProt Q12809); assay: qHTS Assay for Small Molecule Inhibitors of the Human hERG Channel Activity (AID 588834);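 further: U2OS cells transduced with hERG by BacMam; top concentration of the series differs between compounds; on the % scale 0 is the no-effect control and ±100 the full control effect; lower thallium flux fluorescence means stronger hERG block; nearly all actives have a fitted effect of over 50% in size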
Outline: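 Cells were infected with hERG-BacMam virus for 4 hrs at room temperature, grown overnight, then seeded at 2000/well. After dye loading and roughly 10 min compound treatment, thallium influx was triggered and fluorescence recorded.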

[15] = target: Glutaminase kidney isoform, mitochondrial (Homo sapiens) (UniProt O94925); assay: qHTS for Inhibitors of Glutaminase (GLS): LOPAC Validation (AID 624146); further: potency means the concentration at half of the fitted maximal effect; nearly all actives have a fitted effect of over 60% in size
Glutaminase kidney isoform, mitochondrial (Homo sapiens), sequence (O94925 whole entry, looked up, canonical isoform): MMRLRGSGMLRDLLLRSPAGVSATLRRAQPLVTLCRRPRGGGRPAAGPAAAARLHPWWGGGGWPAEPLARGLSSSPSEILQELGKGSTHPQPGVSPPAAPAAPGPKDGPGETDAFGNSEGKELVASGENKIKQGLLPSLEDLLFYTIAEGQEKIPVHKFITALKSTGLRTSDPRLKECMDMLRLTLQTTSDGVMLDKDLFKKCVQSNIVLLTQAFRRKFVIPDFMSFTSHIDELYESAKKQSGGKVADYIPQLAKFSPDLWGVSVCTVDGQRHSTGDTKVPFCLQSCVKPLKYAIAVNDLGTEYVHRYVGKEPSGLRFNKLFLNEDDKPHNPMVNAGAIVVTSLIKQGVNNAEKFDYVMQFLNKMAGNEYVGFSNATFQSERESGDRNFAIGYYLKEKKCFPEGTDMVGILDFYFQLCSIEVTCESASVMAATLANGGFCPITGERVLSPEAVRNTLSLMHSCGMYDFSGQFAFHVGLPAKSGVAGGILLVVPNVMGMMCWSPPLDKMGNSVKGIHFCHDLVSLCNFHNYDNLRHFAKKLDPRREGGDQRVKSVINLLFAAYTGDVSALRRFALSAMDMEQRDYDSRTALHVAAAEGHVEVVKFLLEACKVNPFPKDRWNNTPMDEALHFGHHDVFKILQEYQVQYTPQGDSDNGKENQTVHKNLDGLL
Outline: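 Glutamate formation by hKGA was monitored fluorometrically using coupled glutamate oxidase, HRP and Amplex Red. Substrate was added as 1 mM L-glutamine solution; incubation was 30 min at RT after an initial read.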

[16] = qHTS of Trypanosoma Brucei Inhibitors: LOPAC Validation (AID 624147); further: 0% is about no effect
Outline: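 Assay buffer: 50 mM TEA pH 7.2, 100 mM KCl, 10 mM MgCl2, 0.05% BSA, 0.01% Tween-20. Pyruvate kinase from T. brucei plus substrate met compound, then ADP (130 uM final). Luminescence was read post 45 min RT.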

[17] = target: Glucagon-like peptide 1 receptor (Homo sapiens) (UniProt P43220); assay: qHTS of GLP-1 Receptor Agonists: LOPAC Validation (AID 624148);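 further: 0% is about no effect; higher luminescence signal means agonism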
Glucagon-like peptide 1 receptor (Homo sapiens), sequence (P43220 whole entry, looked up): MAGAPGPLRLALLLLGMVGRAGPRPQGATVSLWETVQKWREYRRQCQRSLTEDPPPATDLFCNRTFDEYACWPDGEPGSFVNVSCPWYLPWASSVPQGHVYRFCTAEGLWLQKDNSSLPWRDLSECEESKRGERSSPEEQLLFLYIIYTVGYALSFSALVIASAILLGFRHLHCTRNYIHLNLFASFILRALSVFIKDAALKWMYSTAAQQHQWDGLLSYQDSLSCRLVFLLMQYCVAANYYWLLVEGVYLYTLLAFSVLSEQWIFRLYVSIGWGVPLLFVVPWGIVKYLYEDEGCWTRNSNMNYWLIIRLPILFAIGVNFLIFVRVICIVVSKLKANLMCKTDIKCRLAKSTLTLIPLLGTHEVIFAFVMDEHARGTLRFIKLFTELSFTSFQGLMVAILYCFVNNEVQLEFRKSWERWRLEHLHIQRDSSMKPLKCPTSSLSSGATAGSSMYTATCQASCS
Outline: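 HEK293 cells stably co-expressing a cAMP-responsive luciferase reporter and a hypersensitive GLP-1R were plated 12 h at 37 °C and exposed to compounds for 4-6 hr at 37 °C, 5% CO2. Luminescence was read 12 min after adding detection reagent.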

[18] = qHTS of Nrf2 Activators: LOPAC Validation (AID 624149); further: 0% is about no effect
Outline: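 Cells (AREc32_Fluc) are plated at 1000 per well in OPTI-MEM containing 5% FBS and left overnight. Compounds are pinned in and incubated 24 hr at 37 deg C, and firefly luciferase is detected with Steady-Glo.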

[19] = HTS Assay for Allosteric Antagonists of the Human D2 Dopamine Receptor: Hit Validation in HTRF (AID 624455);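 further: stable D1 dopamine receptor cell line scored for blocking the D1 response; on the % scale 0 is the no-effect control and ±100 the full control effect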
Outline: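 Inhibition of the D1-mediated response is measured by HTRF in cells that stably express the D1 dopamine receptor. Compounds reaching this step are hits from calcium-flux antagonism testing at EC80 dopamine in inducible Hek293 Trex D2 cells.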

S=C(Nc1ccccc1)Nc1nccs1
active: Potency [5] 20.6 µM | Potency [15] 11.2 µM
inactive: outcome [1] | outcome [2] | outcome [3] | outcome [4] | Potency [6] | activation [7] 1.31% | outcome [8] | outcome [9] | Potency [10] | Potency [11] | outcome [12] | Potency [13] | Potency [14] | outcome [16] | outcome [17] | outcome [18] | outcome [19]
-0.228%: viability change [8]
